Most compounds without a hit are left out; they make up all but 3.3% or so of the library.
Gli-Sufu block – antagonists of Gli-Sufu signaling. inhibition, % at 5 µM. Sufu-KO-LIGHT fibroblasts, Gli luciferase reporter luminescence. AID 588413. hit rate 0.74% among 340,000;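 active = inhibition above about 55%, limit read from the data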;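 also: 0% = DMSO-treated cells and 100% = wells with medium but no cells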
697 NFkB inh – inhibitors of the PMA/ionomycin-induced NF-kB reporter in 697 B cells. 697 B-cell NF-kB luciferase reporter, 16 h. inhibition, % at 4 µM. hit rate 0.33% among 330,000; in the data active = inhibition above about 35%
esBAF inh – inhibitors of esBAF chromatin remodeling in mouse ES cells. Bmi1-luciferase knock-in reporter, 24 h; 100% = twice the neutral-well signal. reporter increase, % at 12.5 µM. hit rate 2% among 350,000. AID 602393; in the data active = activation above about 40%; inconclusive = no clear call, values can overlap the other calls;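 also: 0% = median of the plate's neutral control wells and 100% = double that signal; a rise in the Bmi1 reporter signal indicates esBAF inhibition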
SMARCA2 activ – SMARCA2 function activation, primary screen; MG213 cells, MMTV-luciferase reporter, dexamethasone, overnight; activation, % at 9.1 µM; hit rate 1% among 370,000; in the data active = activation above about 7.8%;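 also: 0% = vehicle wells and 100% = reference activator wells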
Jurkat NFkB inh – inhibitors of the PMA/ionomycin-induced NF-kB reporter in Jurkat cells. inhibition, % at 4 µM. hit rate 0.53% among 330,000. PMA/ionomycin-induced NF-kB luciferase reporter, luminescence. AID 435003; in the data active = inhibition above about 50%
Ring1 derepress – confirmation of esBAF inhibitors: Ring1 de-repression in mouse ESCs | AID 743176 | mouse ESC E14, Ring1 mRNA RT-qPCR fold change | 550 tested, under 10 active | fold change at 33 µM | shares compounds with esBAF inh;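 active = Ring1 gene expression raised more than 2-fold over untreated cells in both replicates at either tested dose; inconclusive = only one replicate above 2-fold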;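 also: Ring1 transcript normalised to actin housekeeping signal by TaqMan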
esBAF Fgf4 qPCR – esBAF inhibition confirmed by Fgf4 repression; hit rate 4% among 550; AID 743177; Fgf4 expression fold change at 33 µM; mouse ESC E14, Fgf4 mRNA qPCR fold change; stronger effect = lower value; shares compounds with esBAF inh;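 active = Fgf4 expression under 0.8 fold of control in both repeat measurements at one or both tested doses; inconclusive = under 0.8 fold in just a single repeat measurement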;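 also: Fgf4 transcript normalised to actin in duplex TaqMan qPCR; cells exposed to compound for 24 h before lysis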
Bmi1 derepress – esBAF inhibition confirmed by Bmi1 de-repression; 550 tested, under 10 active; AID 743180; shares compounds with esBAF inh; mouse ESE14 ES cells, Bmi1 mRNA qPCR fold; stronger effect = higher value; fold change at 33 µM;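 active = Bmi1 expression fold change above 6 at either tested concentration, seen in replicate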
A549 tox SP – cytotoxicity in A549 cells; AID 743188; cell viability change % (negative = cytotoxic), % at 25 µM, hits read low; plate reader; 550 tested, under 10 active; shares compounds with esBAF inh; call rule not given here
HepG2 tox SP – kills or reduces viability of HepG2 cells; activity change, negative = inhibition, % at 25 µM; shares compounds with esBAF inh; HepG2 cytotoxicity, plate reader; stronger effect = lower value; hit rate 4% among 550; AID 743189; in the data active = activity change below about -50%
HEK293 tox SP – cytotoxicity in HEK293 cells. activity change, negative = inhibition, % at 25 µM, hits read low. plate reader. hit rate 3% among 550. shares compounds with esBAF inh; in the data active = activity change below about -38%, passing the limit was not always enough
Starred values were filed as active, the others as inactive; ? = inconclusive; . = no result shown.

SMILES	Gli-Sufu block	697 NFkB inh	esBAF inh	SMARCA2 activ	Jurkat NFkB inh	Ring1 derepress	esBAF Fgf4 qPCR	Bmi1 derepress	A549 tox SP	HepG2 tox SP	HEK293 tox SP
O=C(NC1CCCCC1)c1cc(-c2cccc(Cl)c2)on1	-32	-31	60*	0	-58	1.2	?	1.8	-10	-8	-4
Nc1nc(SCc2ccccc2)sc1C(=O)N1CCCCC1	.	.	60*	0	.	1.2	0.92	1.5	-10	-7	-10
CC(=O)Nc1ccc(OS(=O)(=O)c2ccccc2C)cc1	-11	5	.	-3	10	.	.	.	.	.	.
NC(=O)C1CCN(C(=O)CSc2nc3ccccc3[nH]2)CC1	-6	1	-11	-1	-5	.	.	.	.	.	.
O=Cc1ccccc1OCCCOc1cccc2cccnc12	-20	-18	25	7	3	.	.	.	.	.	.
Cc1ccnc(NC(=O)c2ccc(OCc3c(C)noc3C)cc2)c1	-20	-82	70*	6	-65	0.99	?	1.8	0	-29	-5
c1ccc(-c2nc3c(ccc4ccccc43)[nH]2)nc1	8	-117	100*	7	-113	0.95	1.1	3.1	-6	-13	-8
O=C(Nc1ccc2c(c1)C(=O)c1ccccc1-2)c1ccccc1	-103	.	94*	2	.	1.1	0.84	1.4	-5	-23	-11
Cc1cc(C)c2c(CN(C)Cc3ccccc3)cc(=O)oc2c1	.	.	63*	6	.	1.2	?	1.5	-11	-7	-53*
Cc1cccc2nc(-c3cccc(NC(=O)c4ccc(Cl)cc4)c3)cn12	-13	-44	-40	-2	-3	.	.	.	.	.	.
S=c1[nH]nc(SCc2ccccc2)c2[nH]cnc12	-28	.	55*	5	.	1.2	0.81	1.5	-9	-30	-3
CN(C)C(=O)[C@H]1[C@H](CO)[C@H]2Cn3c(ccc(C4=CCCC4)c3=O)[C@@H]1N2C	.	.	-3	.	.	.	.	.	.	.	.
CS(=O)(=O)N1CCN(c2nc3ccccc3s2)CC1	-62	-47	65*	2	-63	1.1	1.1	1.1	-11	-16	-7
Cc1ccc[n+](CC(=O)c2ccc(-c3ccccc3)cc2)c1	4	-11	.	0	-4	.	.	.	.	.	.
c1ccc(-c2ccc(-c3nc(-c4cccnc4)no3)cc2)cc1	-67	-237	4	4	-103	.	.	.	.	.	.
COc1cccc(C(=O)Nc2ccc(Cl)c(C(F)(F)F)c2)c1	-41	-21	68*	1	-70	0.97	0.98	1.9	-2	-39	-6
C[C@@H]1CN([C@@H](C)CO)C(=O)Cc2cc(NC(=O)CCCCCC(=O)Nc3ccccc3N)ccc2O[C@@H]1CN(C)C(=O)Nc1ccc2c(c1)OCO2	.	.	-3	.	.	.	.	.	.	.	.
CNC(=O)N/N=C(\N)c1ccccn1	1	-3	18	-3	-4	.	.	.	.	.	.
c1ccc(Oc2cc(-c3ccccc3)ncn2)cc1	-40	-71	77*	3	-86	1.3	?	1.8	-5	-15	-2
CCOc1ccc(CCNC(=O)C2CC(=O)N(CCc3ccccc3)C2)cc1OCC (configuration not stated)	-17	7	-6	-1	-4	.	.	.	.	.	.
COc1ccc2c(=O)c3ccccc3oc2c1	-46	-53	58*	4	-76	1.4	1	1.7	-11	-4	-16
COc1cc(/C=C/C(=O)OCC(=O)N2CCC(C)CC2)ccc1O	-7	16	-4	-3	3	.	.	.	.	.	.
Cc1noc(C)c1NC(=O)Nc1ccc2c(c1)C(=O)N([C@@H](C)CO)C[C@H](C)[C@H](CN(C)Cc1ccc(C(F)(F)F)cc1)OCCCC[C@H](C)O2	.	.	-6	.	.	.	.	.	.	.	.
CO[C@@H]1CN(C)C(=O)c2ccc(NS(=O)(=O)c3ccccc3C)cc2OC[C@@H](C)N(C)C[C@H]1C	.	.	7	.	.	.	.	.	.	.	.
O=C(NC1CCCC1)c1cc(-c2ccccc2O)on1	-9	-11	61*	3	-105	1.3	0.8	1.4	-13	9	-6
SMILES	Gli-Sufu block	697 NFkB inh	esBAF inh	SMARCA2 activ	Jurkat NFkB inh	Ring1 derepress	esBAF Fgf4 qPCR	Bmi1 derepress	A549 tox SP	HepG2 tox SP	HEK293 tox SP
COc1cccc(NC(=O)CN(C)C(=O)CNC(=O)c2sc3ccccc3c2Cl)c1	2	9	67*	4	-19	0.89	0.89	1.4	-14	-29	-32
COc1ccc(-c2nc(C#N)c(NC(C)C)o2)cc1	-26	-73	67*	2	-83	1.1	1	1.6	-4	-35	-9
COc1cccc(-c2cc(C(=O)NC3CCCCC3)no2)c1	-59	-96	59*	1	-121	1.2	0.88	1.4	-4	-18	-6
N#Cc1c(-c2ccco2)cc(C2CC2)nc1N	0	15	-9	3	0	.	.	.	.	.	.
CCC(=O)Nc1ccc2c(c1)OC[C@H](C)N(Cc1cccnc1)C[C@H](C)[C@H](OC)CN(C)C2=O	.	.	0	.	.	.	.	.	.	.	.
Brc1ccc(Nc2nc3ccccc3n3nnnc23)cc1	.	-4	.	.	-14	.	.	.	.	.	.
COc1cc(Cl)ccc1OCc1cc(C(=O)N2CCN(C)C(=O)[C@@H]2C)no1	.	.	96*	0	.	1.1	0.5*	1.3	-18	-15	-21
C[C@@H]1CN([C@@H](C)CO)C(=O)Cc2cc(NS(=O)(=O)c3ccc(F)cc3)ccc2O[C@H]1CN(C)Cc1ccc(-c2ccccc2)cc1	.	.	4	.	.	.	.	.	.	.	.
C[C@@H]1CN([C@H](C)CO)C(=O)c2cc(C#CCN(C)C)cnc2O[C@@H]1CN(C)C(=O)c1cnccn1	.	.	3	.	.	.	.	.	.	.	.
CN1CCN(C(=O)C[C@@H]2CC[C@H]3[C@@H](COC[C@@H](O)CN3C(=O)C3CC3)O2)CC1	.	.	3	.	.	.	.	.	.	.	.
COc1ccc(NC(=O)Nc2cccc(C)n2)cc1	-66	-69	66*	2	-57	1.1	0.88	2	-1	-1	-7
C(=Cc1cnnc2ccccc12)c1ccccc1	-23	.	138*	4	.	0.95	0.97	1.3	-7	94	-2
Cc1ccc(NC(=O)NC2CCCCCCC2)cc1C	14	-58	61*	4	-75	1.5	0.94	1.6	10	4	1
CC(=O)Nc1ccc2c(c1Br)Cc1ccccc1-2	-37	.	69*	-3	.	1.2	0.92	2.8	-8	8	-7
